This is part of a sample that, as a whole, favours compounds with a hit. Of some 79,000 tested, about 15% had one in any assay. Calls of active or inactive are those of the source. Cut-off read from the data, not from the text of the source: active = growth inhibition above about 70%; inactive = the rest.

One assay in a line: NCI Yeast Anticancer Drug Screen. Data for the cln2 rad14 strain (AID 165).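 Note: 0% = growth equal to vehicle treated cultures.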 The settings on record: S. cerevisiae cln2 rad14 strain, at 50.0 µM, stronger effect = higher value. In outline:
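Strain: cln2 rad14 yeast, altered in cell cycle control and DNA damage repair. Read-out: growth inhibition vs vehicle.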
Consider `COC(=O)C(C)=C1CCCCC1`, for which the growth inhibition was -38% (inactive).
On the same count and under the same terms, with `CCn1c2ccccc2c2cc(N)c(N=Nc3ccc(-c4ccc(N)c(OC)c4)cc3OC)cc21` the figure was 28.8% (inactive).
In the case of `O=S1C=Cc2ccccc21` (stereo not given), the growth inhibition is 5.8% (inactive).
Turning to `CCN(CC)c1ccc(N=C2C=CC(=O)C(C)=C2)c(C)c1`, the growth inhibition was -23.4% (inactive).
On the same count and under the same terms, with `N#CCCOCC(OCCC#N)C(OCCC#N)C(OCCC#N)C(COCCC#N)OCCC#N` (stereo not given) the figure was 6.15% (inactive); with `Nc1nc(N)nc(CNc2c(Br)cc(Br)cc2Br)n1`, -9.25% (inactive).
Still for that read-out and setting: the result for `CN(C)CC(c1ccccc1)C(O)(c1ccccc1)c1ccccc1` (stereo not given) reads -45.9% (inactive).
On the same count and under the same terms, the result for `CC(=O)N1C(Nc2nccs2)CCN1c1ccccc1` (stereo not given) reads 3.1% (inactive).
Turning to `O=C1C2CCSCN2C(=O)N1c1ccccc1` (stereo not given), the growth inhibition is -15.9% (inactive).
Same read-out and setting: with `CCCCc1c[nH]n(C(N)=NCCSCc2nc[nH]c2C)c1=O` the figure was -20.2% (inactive).
The same measure, in the same setting: the result for `COc1ccc(/C(C#N)=C\c2ccc(N(C)C)cc2)cc1` reads -21.2% (inactive); that for `Nc1ccc(S(=O)(=O)OCCOc2ccccc2)cc1`, -4.2% (inactive); that for `CN1CCC(O)(/C=C\C2(O)CCN(C)CC2)CC1`, -3.95% (inactive).
Same read-out and setting: the result for `N#CC(C#N)CN(C1=NCCO1)c1cccc2c1CCCC2` reads -24.6% (inactive); that for `C(=C/c1ccc(-c2ccccc2)cc1)/C=C/c1ccc(-c2ccccc2)cc1`, -29.2% (inactive); that for `CC(C)S(=O)(=O)/C=C(\I)c1ccccc1`, 6.9% (inactive).
Regarding `Cc1[nH]c(=O)nc(N/N=C/c2ccc(Cl)cc2)c1C(=O)Nc1ccc(Cl)cc1`, the growth inhibition is 1.65% (inactive).
Still for that read-out and setting: the result for `c1cc(C2CCCCC2)ccc1C1CCCCC1` reads -58.1% (inactive); that for `CCOc1ccc(/C=C2\N=C(c3ccc([N+](=O)[O-])cc3)OC2=O)cc1`, 3.45% (inactive); that for `CC(C)OC(=O)N1CCCC1`, -20% (inactive).
The same measure, in the same setting: the result for `CN(C(=O)Cl)c1ccccc1` reads 8.6% (inactive); that for `O=C(O)c1cccc(Sc2ccccc2)c1`, -0.85% (inactive); that for `C[C@@]1(N2C(=O)OC(c3ccccc3)C2=O)C(=O)N2CCS[C@@]21c1ccccc1` (stereo not given in full), 11.3% (inactive).
Still for that read-out and setting: the result for `O=NN(CCCl)C(=O)N[C@H]1CCC[C@@H](O)C1` reads -42.9% (inactive); that for `Cc1cc2c(cc1C=O)C(C)(C)CCC2`, -32.2% (inactive); that for `COc1cccc(OC(=O)Nc2cccc(Cl)c2)c1`, 38.8% (inactive).
On to `CCOC(=O)CC1(O)C(=O)N(Cc2ccccc2)c2ccccc21` (stereo not given), for which the growth inhibition was 0.4% (inactive).
The same measure, in the same setting: the result for `CC1(C)S[C@H](c2ccccc2C(=O)O)N[C@@H]1CC(=O)O` reads -21.7% (inactive).
`OCCN(CCO)c1cc(/C=C/c2c3ccccc3cc3ccccc23)nc2ccccc12`: the growth inhibition is 94.8% (active).
The same measure, in the same setting: the result for `O=C(O)c1cc(C2CC2)nc2ccc(Br)cc12` reads 6.55% (inactive); that for `COC(=O)C(Cc1nc2ccccc2[nH]c1=O)C(=O)C(=O)Nc1ccc(OC)cc1[N+](=O)[O-]` (stereo not given), -77.2% (inactive); that for `O=C1OCC(CN2CCC(n3c(=O)[nH]c4ccccc43)CC2)=C1c1ccccc1`, -25.7% (inactive).
The same measure, in the same setting: with `COc1cc2c(cc1OC)C(=O)/C(=C/c1ccc(N(C)C)cc1)CC2` the figure was -63.7% (inactive).
Same read-out and setting: with `COc1ccc2c(c1)N=C(NNC1=Nc3cc(OC)ccc3SC1)CS2` the figure was -14.9% (inactive); with `O=C1c2ccccc2N2OC3(N4CCOCC4)CCCC3C12c1ccccc1` (stereo not given), 25.9% (inactive).
Turning to `CC(=O)OCC(OC(C)=O)C1OC2OC(C)(C)OC2C1OS(C)(=O)=O` (stereo not given), the growth inhibition is -27.6% (inactive).
On the same count and under the same terms, with `O=C(c1ccccc1)[C@@H]1C[C@H](Sc2ccccc2)c2cc(Cl)ccc2N1` the figure was 23.8% (inactive); with `O=C1CSSCC(=O)NCCCN1`, 0.8% (inactive); with `COC1(C)C=NCC(C)(C)NC(=O)C(C)(OC)C=NCC(C)(C)NC1=O` (stereo not given), -16.4% (inactive).
Same read-out and setting: the result for `Cc1cc(CC(=S)[S-])[n+](C)c(CC(=S)S)c1` reads 3.75% (inactive).

A further assay can be described thus: NCI Yeast Anticancer Drug Screen. Data for the bub3 strain (AID 167). Conditions: S. cerevisiae bub3 mutant strain, at 50.0 µM, stronger effect = higher value. In outline:
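Steps: expose the mutant yeast strain to compound; grow alongside vehicle-treated cultures; measure growth; express inhibition against the vehicle cultures.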
In the case of `COC(=O)C(C)=C1CCCCC1`, the growth inhibition is 11.6% (inactive).
Still for that read-out and setting: the result for `CCn1c2ccccc2c2cc(N)c(N=Nc3ccc(-c4ccc(N)c(OC)c4)cc3OC)cc21` reads -4% (inactive).
The same measure, in the same setting: the result for `O=S1C=Cc2ccccc21` (stereo not given) reads -0.7% (inactive); that for `CCN(CC)c1ccc(N=C2C=CC(=O)C(C)=C2)c(C)c1`, 11.8% (inactive); that for `N#CCCOCC(OCCC#N)C(OCCC#N)C(OCCC#N)C(COCCC#N)OCCC#N` (stereo not given), 6.8% (inactive).
Still for that read-out and setting: with `Nc1nc(N)nc(CNc2c(Br)cc(Br)cc2Br)n1` the figure was -10.2% (inactive).
Regarding `CN(C)CC(c1ccccc1)C(O)(c1ccccc1)c1ccccc1` (stereo not given), the growth inhibition was -18% (inactive).
Same read-out and setting: the result for `CC(=O)N1C(Nc2nccs2)CCN1c1ccccc1` (stereo not given) reads -6.75% (inactive).
Consider `O=C1C2CCSCN2C(=O)N1c1ccccc1` (stereo not given), for which the growth inhibition was -1.15% (inactive).
Turning to `CCCCc1c[nH]n(C(N)=NCCSCc2nc[nH]c2C)c1=O`, the growth inhibition was -2.45% (inactive).
The same measure, in the same setting: the result for `COc1ccc(/C(C#N)=C\c2ccc(N(C)C)cc2)cc1` reads 10.2% (inactive); that for `Nc1ccc(S(=O)(=O)OCCOc2ccccc2)cc1`, 18.7% (inactive); that for `CN1CCC(O)(/C=C\C2(O)CCN(C)CC2)CC1`, 3.65% (inactive).
On the same count and under the same terms, the result for `N#CC(C#N)CN(C1=NCCO1)c1cccc2c1CCCC2` reads -12.4% (inactive); that for `C(=C/c1ccc(-c2ccccc2)cc1)/C=C/c1ccc(-c2ccccc2)cc1`, 6.95% (inactive); that for `CC(C)S(=O)(=O)/C=C(\I)c1ccccc1`, 33.2% (inactive).
Same read-out and setting: the result for `Cc1[nH]c(=O)nc(N/N=C/c2ccc(Cl)cc2)c1C(=O)Nc1ccc(Cl)cc1` reads -34.4% (inactive).
`c1cc(C2CCCCC2)ccc1C1CCCCC1`: the growth inhibition was -16.1% (inactive).
As to `CCOc1ccc(/C=C2\N=C(c3ccc([N+](=O)[O-])cc3)OC2=O)cc1`, the growth inhibition was 15.6% (inactive).
Consider `CC(C)OC(=O)N1CCCC1`, for which the growth inhibition was 13.9% (inactive).
Still for that read-out and setting: with `CN(C(=O)Cl)c1ccccc1` the figure was 16.8% (inactive).
Regarding `O=C(O)c1cccc(Sc2ccccc2)c1`, the growth inhibition is -18.9% (inactive).
Regarding `C[C@@]1(N2C(=O)OC(c3ccccc3)C2=O)C(=O)N2CCS[C@@]21c1ccccc1` (stereo not given in full), the growth inhibition was 5.85% (inactive).
Still for that read-out and setting: with `O=NN(CCCl)C(=O)N[C@H]1CCC[C@@H](O)C1` the figure was -15.2% (inactive); with `Cc1cc2c(cc1C=O)C(C)(C)CCC2`, 2.85% (inactive).
On the same count and under the same terms, the result for `COc1cccc(OC(=O)Nc2cccc(Cl)c2)c1` reads 41.5% (inactive); that for `CCOC(=O)CC1(O)C(=O)N(Cc2ccccc2)c2ccccc21` (stereo not given), 19.8% (inactive); that for `CC1(C)S[C@H](c2ccccc2C(=O)O)N[C@@H]1CC(=O)O`, -26.5% (inactive).
On to `OCCN(CCO)c1cc(/C=C/c2c3ccccc3cc3ccccc23)nc2ccccc12`, for which the growth inhibition is 96.5% (active).
As to `O=C(O)c1cc(C2CC2)nc2ccc(Br)cc12`, the growth inhibition is -5.6% (inactive).
In the case of `COC(=O)C(Cc1nc2ccccc2[nH]c1=O)C(=O)C(=O)Nc1ccc(OC)cc1[N+](=O)[O-]` (stereo not given), the growth inhibition is -1.4% (inactive).
The same measure, in the same setting: with `O=C1OCC(CN2CCC(n3c(=O)[nH]c4ccccc43)CC2)=C1c1ccccc1` the figure was -10.6% (inactive); with `COc1cc2c(cc1OC)C(=O)/C(=C/c1ccc(N(C)C)cc1)CC2`, -7.2% (inactive).
Still for that read-out and setting: the result for `COc1ccc2c(c1)N=C(NNC1=Nc3cc(OC)ccc3SC1)CS2` reads -4.7% (inactive).
Same read-out and setting: the result for `O=C1c2ccccc2N2OC3(N4CCOCC4)CCCC3C12c1ccccc1` (stereo not given) reads 60% (inactive); that for `CC(=O)OCC(OC(C)=O)C1OC2OC(C)(C)OC2C1OS(C)(=O)=O` (stereo not given), 28.6% (inactive); that for `O=C(c1ccccc1)[C@@H]1C[C@H](Sc2ccccc2)c2cc(Cl)ccc2N1`, 0.8% (inactive).
On to `O=C1CSSCC(=O)NCCCN1`, for which the growth inhibition was 2.55% (inactive).
The same measure, in the same setting: with `COC1(C)C=NCC(C)(C)NC(=O)C(C)(OC)C=NCC(C)(C)NC1=O` (stereo not given) the figure was -21.6% (inactive).
As for `Cc1cc(CC(=S)[S-])[n+](C)c(CC(=S)S)c1`, the growth inhibition is -1.55% (inactive).

The values above are taken from PubChem BioAssay (NCI).
